# Calls of active or inactive are those of the source. Unless noted, how the calls were made is not given here.
# Experiments:
# [1] = A549 cell viability effects, profiling panel, calcein-AM fluorescence, 48 h, basal (AID 1162); conditions: higher = more signal; further: test concentration not given here
# [2] = adipocyte viability effects, profiling panel, cell-based, 3T3-L1 adipocytes, calcein-AM fluorescence, 48 h, basal (AID 1163); conditions: 3T3-L1 adipocytes viability, higher = more signal; further: test concentration not given here
# [3] = HepG2 cell viability effects, profiling panel, calcein-AM fluorescence, 48 h, basal (AID 1164); conditions: higher = more signal; further: test concentration not given here
# [4] = MM1S cell viability effects, profiling panel, calcein-AM fluorescence, 48 h, basal (AID 1165); conditions: higher = more signal;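 further: viability of MM1S multiple myeloma cells under basal unstimulated conditions; test concentration not given here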
# [5] = basal RPMI8226 viability, no added stimulus, profiling panel, cell-based, calcein-AM fluorescence, 48 h, PK04 Diversity Set (AID 1166); conditions: RPMI8226 myeloma viability, higher = more signal;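 further: cells grown under basal conditions without added stimulus; test concentration not given here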
# [6] = basal HepG2 mitochondrial membrane potential changes, profiling panel, cell-based, JC-1 fluorescence, 24 h, 100 nL compound (AID 1167); conditions: higher = more signal; further: test concentration not given here
# [7] = basal 3T3-L1 adipocyte mitochondrial potential changes, profiling panel, cell-based, JC-1 fluorescence, 3T3-L1 adipocytes, 24 h, 100 nL compound (AID 1168); conditions: JC-1 mitochondrial fluorescence, higher = more signal, called active from +8 up or from −8 down; further: test concentration not given here
# [8] = basal RPMI8226 mitochondrial membrane potential changes, profiling panel, cell-based, JC-1 fluorescence, 24 h, 100 nL compound (AID 1169); conditions: RPMI8226 myeloma, JC-1 mitochondrial potential fluorescence, higher = more signal; further: test concentration not given here
# [9] = basal MM1S mitochondrial membrane potential changes, profiling panel, cell-based, JC-1 fluorescence, 24 h, 100 nL compound (AID 1170); conditions: higher = more signal; further: test concentration not given here
# [10] = A549 lung cancer cell viability effects, profiling panel, resazurin fluorescence, 24 h, PK04 Diversity Set (AID 1171); conditions: higher = more signal, called active from +8 up or from −8 down; further: test concentration not given here
# [11] = HepG2 liver cancer cell viability effects, profiling panel, resazurin fluorescence, 24 h, PK04 Diversity Set (AID 1172); conditions: higher = more signal; further: test concentration not given here
# [12] = basal S. cerevisiae growth modulation, no modifier, primary screen, OD600, strain BY4716, 24 h, basal condition (AID 1173); conditions: OD600, 24 h, higher = more signal, called active from +8 up or from −8 down
# [13] = MM1S myeloma cell viability, profiling panel, resazurin fluorescence, basal, 24 h, PK04 Diversity Set (AID 1174); conditions: higher = more signal, called active from +8 up or from −8 down;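 further: MM1S multiple myeloma cell line; test concentration not given here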
# [14] = target: Dihydroorotate dehydrogenase (quinone), mitochondrial (Plasmodium falciparum (isolate 3D7)) (UniProt Q08210); test: PfDHODH enzyme inhibitors, primary screen, biochemical, C-terminal His tag, absorbance 600 nm (AID 1175); conditions: DCIP absorbance 600 nm, higher = more signal, called active from +8 up or from −8 down;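 further: recombinant parasite enzyme with a five histidine tag at its C terminus; test concentration not given here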
# Dihydroorotate dehydrogenase (quinone), mitochondrial (Plasmodium falciparum (isolate 3D7)), sequence (Q08210 whole entry, looked up): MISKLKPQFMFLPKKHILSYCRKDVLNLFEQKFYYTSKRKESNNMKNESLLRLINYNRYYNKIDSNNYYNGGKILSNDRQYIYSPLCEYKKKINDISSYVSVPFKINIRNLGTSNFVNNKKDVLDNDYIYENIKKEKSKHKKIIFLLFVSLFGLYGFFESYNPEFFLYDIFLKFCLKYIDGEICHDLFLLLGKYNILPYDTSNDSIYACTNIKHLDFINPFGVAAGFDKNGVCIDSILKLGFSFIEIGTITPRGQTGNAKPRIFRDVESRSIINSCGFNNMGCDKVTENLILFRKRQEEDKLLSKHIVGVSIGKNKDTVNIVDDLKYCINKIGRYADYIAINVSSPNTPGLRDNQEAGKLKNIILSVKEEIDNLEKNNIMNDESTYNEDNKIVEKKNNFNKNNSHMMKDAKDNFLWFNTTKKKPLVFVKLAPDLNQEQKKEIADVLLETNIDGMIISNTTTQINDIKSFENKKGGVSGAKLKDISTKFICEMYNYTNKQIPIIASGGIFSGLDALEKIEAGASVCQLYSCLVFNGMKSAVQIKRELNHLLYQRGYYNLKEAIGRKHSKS
# [15] = P. aeruginosa biofilm formation inhibitors, primary screen, strain PAO1, LB-PBS medium, absorbance 600 nm (AID 1176); further: test concentration not given here; conditions: P. aeruginosa PAO1 growth/biofilm, A600, 12 h; higher = more signal
# [16] = S. cerevisiae RM11-1a growth modifiers, primary screen, strain RM11-1a, OD600, basal, 24 h (AID 1177); conditions: OD600, 24 h, higher = more signal, called active from +8 up or from −8 down;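 further: cultures grown under basal conditions with no added stressor; test concentration not given here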
# [17] = E. coli acrAB mutant growth effects, primary screen, E. coli filamentation inducers, strain DRC39, OD650, 24 h (AID 1178); conditions: higher = more signal, called active from +8 up or from −8 down;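 further: growth measured as culture turbidity by optical density at 650 nm; test concentration not given here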
# [18] = E. coli acrAB mutant growth effects, primary screen, E. coli filamentation inducers, strain DRC39, OD650, 48 h (AID 1179);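 further: screen aims at cell division blockers that make cells filament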; conditions: E. coli DRC39 delta-acrAB growth, higher = more signal, called active from +8 up or from −8 down
# [19] = RPMI8226 myeloma cell viability, profiling panel, resazurin fluorescence, basal, 24 h, PK04 Diversity Set (AID 1180); conditions: higher = more signal;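 further: RPMI8826 multiple myeloma cell line at 5000 cells per well; test concentration not given here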
# [20] = target: E3 ubiquitin-protein ligase XIAP (Homo sapiens) (UniProt P98170); test: XIAP binders, primary screen, biophysical, small-molecule microarray, fluorescence 635 nm (AID 1181); conditions: small-molecule microarray binding, higher = more signal;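 further: score merges 667 nm emission and signal to noise over triplicate slides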
# E3 ubiquitin-protein ligase XIAP (Homo sapiens), sequence (P98170 whole entry, looked up): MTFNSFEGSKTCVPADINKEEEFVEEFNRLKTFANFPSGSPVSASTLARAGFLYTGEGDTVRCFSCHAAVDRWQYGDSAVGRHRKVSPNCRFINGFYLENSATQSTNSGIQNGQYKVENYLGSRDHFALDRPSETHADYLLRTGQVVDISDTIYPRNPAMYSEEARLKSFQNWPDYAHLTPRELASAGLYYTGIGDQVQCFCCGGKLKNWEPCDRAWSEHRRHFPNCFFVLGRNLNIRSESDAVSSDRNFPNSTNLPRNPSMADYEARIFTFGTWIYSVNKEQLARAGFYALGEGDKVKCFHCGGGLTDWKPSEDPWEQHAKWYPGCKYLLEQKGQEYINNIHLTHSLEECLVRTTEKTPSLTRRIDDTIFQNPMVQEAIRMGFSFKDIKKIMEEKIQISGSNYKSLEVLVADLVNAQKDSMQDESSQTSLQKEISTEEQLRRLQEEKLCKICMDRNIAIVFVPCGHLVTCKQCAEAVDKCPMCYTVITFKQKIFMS
Compound,z-score [1],z-score [2],z-score [3],z-score [4],z-score [5],z-score [6],z-score [7],z-score [8],z-score [9],z-score [10],z-score [11],z-score [12],z-score [13],composite z-score [14],z-score [15],z-score [16],z-score [17],z-score [18],z-score [19],composite z-score [20]
CCCCC(=C=CC[C@@H](O)c1ccccc1OCCO)CCO,0.499,0.337,0.595,-0.0292,0.181,0.251,-0.321 (inactive),0.11,0.502,0.245 (inactive),-0.202,-2.07 (inactive),0.684 (inactive),-0.782 (inactive),0.118 (inactive),0.853 (inactive),0.132 (inactive),-0.0575 (inactive),-0.552,-0.24
C[N+](C)(C)CCCCNC(=O)[C@H]1C[C@H]2C(=O)N[C@@H](Cc3ccccc3)C(=O)N2[C@H]1c1ccc(O)cc1,-0.111,-0.649,0.0005,0.27,-0.546,0.169,-0.333 (inactive),-0.831,-1.13,-0.486 (inactive),-1.87,0.606 (inactive),-0.0345 (inactive),-30.9 (active),0.516 (inactive),0.644 (inactive),0.783 (inactive),1.17 (inactive),-0.9,-0.355
C=CCC(OC(C)=O)[C@@H]1[C@@H](N(Cc2ccc(-c3cccc(C(F)(F)F)c3)o2)C(=O)Cc2ccc(F)cc2)c2cc(OCCCO)ccc2N1C(=O)Cc1ccc(OC)cc1 (stereo not given in full),1.31,1.16,0.892,-0.394,0.274,2.87,0.649 (inactive),-0.386,-0.195,0.555 (inactive),1.2,-0.546 (inactive),1.51 (inactive),-1.26 (inactive),0.0186 (inactive),-0.905 (inactive),0.559 (inactive),0.671 (inactive),1.06,0.0181
C=CCOC(=O)[C@@H]1[C@H]2C(=O)O[C@H](c3ccccc3)[C@H](c3ccccc3)N2[C@H](c2ccc(OCCOC(=O)[C@@H]3C[C@@H]4C(=O)N[C@@H](CCCC[N+](C)(C)C)C(=O)N4[C@@H]3c3cccc(OCCO)c3)cc2)[C@@]12C(=O)Nc1ccc(I)cc12,-0.477,0.788,-0.776,-2.78,-2.03,-0.605,0.902 (inactive),-0.637,-1.22,0.504 (inactive),1.34,-1.21 (inactive),-0.669 (inactive),-5.39 (inactive),1.18 (inactive),1.98 (inactive),-0.62 (inactive),-0.659 (inactive),-0.847,-0.126
COc1ccc(C(O)C2C=CC3C(=O)N(c4ccccc4)C(=O)C3N2Nc2ccc(C(C)C)cc2)cc1OCc1ccccc1 (stereo not given),0.997,-1.42,0.915,-0.737,-0.63,-0.318,-0.116 (inactive),-0.427,-0.173,-0.193 (inactive),-0.217,-1.78 (inactive),-0.0284 (inactive),0.785 (inactive),2.33 (inactive),0.165 (inactive),-1.91 (inactive),-1.38 (inactive),-0.291,-0.0535
[N-]=[N+]=NCc1ccccc1C[C@]1(C(=O)O)N=C(c2ccc(OCCCO)cc2)O[C@H]1c1ccccc1N=[N+]=[N-],-0.882,1.09,-0.826,-2.06,-3.85,-1.93,-0.456 (inactive),-1.05,-0.887,-1.77 (inactive),-0.213,-0.496 (inactive),-1.43 (inactive),2.26 (inactive),-0.043 (inactive),1.45 (inactive),0.989 (inactive),-0.0775 (inactive),-1.82,0.0808
COCCOC(=O)N1C(=O)[C@@]2(c3cc(C#Cc4ccc(OC)cc4)ccc31)[C@H](C(N)=O)[C@H]1C(=O)O[C@H](c3ccccc3)[C@H](c3ccccc3)N1[C@@H]2c1ccccc1OCCO,-1.25,1.18,-1.76,-2.32,-3.94,-1.79,2.99 (inactive),-0.994,-1.38,-1.85 (inactive),-0.483,1.06 (inactive),-2.17 (inactive),0.361 (inactive),2.94 (inactive),1.5 (inactive),-0.688 (inactive),-0.469 (inactive),-2.68,0.0748
COC(=O)C=C(CC(O)c1cccc(Cl)c1)OC (stereo not given),0.409,0.0036,1.01,0.892,-0.221,0.456,0.705 (inactive),-0.738,-1.36,-0.34 (inactive),-0.0421,-11.9 (active),0.427 (inactive),-1 (inactive),-1.07 (inactive),-1.85 (inactive),-0.246 (inactive),0.861 (inactive),-0.219,-0.169
C=CC[C@]12N=C(c3ccc(OCCCO)cc3)O[C@H]1c1ccccc1N(Cc1ccccc1)C2=O,-0.739,-0.082,-0.957,-3.44,-3.83,-0.433,2.12 (inactive),-0.982,-2.48,-1.48 (inactive),-0.882,0.143 (inactive),-3.28 (inactive),0.648 (inactive),0.603 (inactive),0.492 (inactive),-0.0819 (inactive),0.328 (inactive),-2.3,-0.122

# Source: PubChem BioAssay
